Screen size: about 310,000 compounds; about 1,200 (0.39%) were called active. No rule for the calls is given here. Only a sample is shown. Results with a measured potency or affinity are listed apart.
Biological target: Large T antigen (Simian virus 40) (UniProt P03070)
Test: TAg ATPase/helicase activity blockers – biochemical (AID 1903)
Settings: SV40 large T antigen ATPase/helicase inhibition assay; at 20 µM; stronger effect = higher value

Large T antigen (Simian virus 40), sequence (P03070 whole entry, looked up): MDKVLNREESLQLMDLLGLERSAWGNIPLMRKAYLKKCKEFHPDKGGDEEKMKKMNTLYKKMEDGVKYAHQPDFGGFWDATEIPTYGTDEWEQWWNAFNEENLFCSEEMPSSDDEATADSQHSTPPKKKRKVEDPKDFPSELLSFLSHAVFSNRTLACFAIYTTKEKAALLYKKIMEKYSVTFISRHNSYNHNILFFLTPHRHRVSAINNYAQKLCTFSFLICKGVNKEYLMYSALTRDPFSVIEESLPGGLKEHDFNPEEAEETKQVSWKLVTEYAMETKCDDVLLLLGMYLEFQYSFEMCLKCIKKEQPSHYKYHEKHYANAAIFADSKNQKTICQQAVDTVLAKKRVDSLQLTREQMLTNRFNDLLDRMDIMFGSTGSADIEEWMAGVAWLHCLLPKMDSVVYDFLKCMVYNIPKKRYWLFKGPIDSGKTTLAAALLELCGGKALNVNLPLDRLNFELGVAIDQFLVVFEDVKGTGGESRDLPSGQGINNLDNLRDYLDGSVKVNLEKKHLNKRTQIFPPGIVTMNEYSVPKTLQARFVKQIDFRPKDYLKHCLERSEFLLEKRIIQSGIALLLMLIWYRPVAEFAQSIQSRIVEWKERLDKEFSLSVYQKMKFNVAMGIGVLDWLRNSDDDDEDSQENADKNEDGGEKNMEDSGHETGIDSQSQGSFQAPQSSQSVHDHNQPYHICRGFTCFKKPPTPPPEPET

inhibition, inactive:
Cc1ccc(Nc2nc(-c3sc(C)nc3C)cs2)cc1 3.8%
Cc1nc(C)c(-c2csc(Nc3ccc(F)cc3)n2)s1 6.12%
COc1ccc(/C(C)=N\NC(=O)c2ccc3c(c2)OCO3)cc1OC 1.47%
Cc1c(NS(=O)(=O)c2cc(C(=O)NCCN(C)C)ccc2Cl)c(=O)n(-c2ccccc2)n1C 10.6%
COc1ccc(N=C2SCC(=O)N2c2ccc(OC)cc2)cc1 13.7%
C=CCN1C(=O)CSC1=Nc1ccc(O)cc1 27.9%
Cc1cccc(C(=O)NCC(=O)NCC2COc3ccccc3O2)c1 (configuration not stated) 23.4%
CCOc1c(/C=C(\C#N)C(N)=O)c2ccccc2n1CC 3.23%
COc1ccc(Oc2nc3ccccc3n3cccc23)cc1 5.06%
CCc1ccc2[nH]c(=O)c(C(c3nnnn3CCOC)N3CCN(c4ccccc4)CC3)cc2c1 (configuration not stated) 6%
CCc1ccc2[nH]c(=O)c(C(c3nnnn3CCOC)N3CCN(c4ccc(F)cc4)CC3)cc2c1 (configuration not stated) 16.5%
CSCc1cc(N2CCOCC2)nc(-c2ccccc2)n1 9.12%
O=C(Cc1ccc([N+](=O)[O-])cc1)c1c(O)cc(O)cc1O 28%
O=C(CN1C(=O)c2ccccc2S1(=O)=O)Nc1ccccc1 18.1%
COC(=O)CSC1=NS(=O)(=O)c2ccccc21 5.69%
NS(=O)(=O)c1ccc(NC(=O)c2cccc(N3C(=O)c4ccccc4C3=O)c2)cc1 7.91%
COC(=O)CCC(=O)Nc1ccc(N=Nc2ccccc2)cc1 8.53%
COc1ccc(-c2nc(-c3ccccc3)[nH]c(=O)c2C#N)cc1 9.65%
Clc1cc(Cl)cc(C2=NC(Cc3ccccc3)CO2)c1 (configuration not stated) 4.6%
COc1ccc(C2C(C#N)=C(N)N(N(C)C)C3=C2C(=O)CCC3)cc1 (configuration not stated) 6.69%
COc1cc(/C=C/CO)ccc1O[C@@H]1O[C@H](CO)[C@@H](O)[C@H](O)[C@H]1O 1.74%
COc1ccc(C[C@H]2COC(=O)[C@@H]2Cc2ccc(OC3OC(CO)C(O)C(O)C3O)c(OC)c2)cc1OC (some centres not stated) 11.3%
CCCCOc1ccc(C(=O)NCC(=O)N2CCN(Cc3ccc4c(c3)OCO4)CC2)cc1 14%
COc1ccc(NC(=O)COc2ccc(C)cc2)c([N+](=O)[O-])c1 5.55%
O=C(NCCOCCNC(=O)OCc1ccccc1)OCc1ccccc1 24.2%
CCOC(=O)c1c(NC(C)=O)sc2c(OC)c(Br)ccc12 1.77%
CCOC(=O)c1c(NC(C)=O)sc2c(O)c(Br)ccc12 12.8%
Cc1cc(C)c(C)c(OCCOCCNCc2ccccc2)c1 -32.9%
COc1ccc(NC(=O)CN(C)Cc2c(F)cccc2Cl)cc1S(=O)(=O)N1CCCCC1 4.49%
CN1C(=O)SC(Nc2ccccc2)C1=O (configuration not stated) 5.64%
CN1C(=O)SC(Nc2ccc(F)cc2)C1=O (configuration not stated) 20.7%
CCN(CC)S(=O)(=O)c1cccc(-c2cn3cc(C)ccc3n2)c1 8.06%
O=C(NCCC1CCCCN1S(=O)(=O)c1ccccc1)C(=O)NCc1ccncc1 (configuration not stated) 4.13%
COc1ccc(-c2cc(C(F)(F)F)nc(N3CCN(C)CC3)n2)cc1 1.63%
C/C(=N/NC(=O)CSc1nc2ccccc2n1C)c1ccncc1 1.08%
CC(=O)Nc1ccc(NC(=O)CSc2nc3ccccc3o2)cc1 5.88%
C/C(=N/NC(=O)CSc1nc2ccccc2n1C)c1ccco1 -1.06%
C/C(=N\NC(=O)CSc1nc2ccccc2o1)c1cccc(O)c1 14.6%
O=C(NC1CCCCC1)C1CCCN1S(=O)(=O)c1ccc(Cl)cc1 (configuration not stated) -4.64%
O=C(C1CC1)N1CCN(C(c2ccccc2)c2ccccc2)CC1 20.8%
COc1ccc(NC(=S)N2CCC(NC(=O)c3cccc(C)c3)CC2)cc1 19.3%
FC(F)(F)Oc1ccc(Nc2nc3ccccc3o2)cc1 17%
CS(=O)(=O)c1ccccc1C(=O)Nc1cccc(-c2nc3ccccc3o2)c1 6.81%
CCNC(=S)N/N=C/c1ccc(-c2ccccc2)o1 9.76%
CC(C)Cn1c(=O)c2ccccc2c2ccccc2c1=O 13.4%
O=C(NNC(=O)c1ccccc1-n1cccc1)c1ccc(Cl)cc1 6.79%
CCOc1cc(NS(=O)(=O)c2ccc(NC(C)=O)cc2)c(OCC)cc1NC(=O)C(C)C 9.09%
CCOc1cc(NC(=S)NC)c(OCC)cc1NC(=O)c1cccs1 9.37%
CCCCNC(=O)CNC(=O)c1nn(-c2ccc(OC)cc2OC)c(=O)c2ccccc12 4.78%
CN(C)c1ccc(/C=N/O)cc1 37.8%
CCN(CC)c1ccc(/C=N\NC(N)=O)cc1 24.1%
CN(c1ccccc1)c1ccc(/C=N/N2CCOCC2)cc1 32.7%
CCN(Cc1ccccc1)c1ccc(/C=N/N2CCOCC2)cc1 32.1%
COc1cc(OC)cc(C(=O)Nc2ccc(NC(=O)c3ccco3)c(C)c2)c1 20%
CCOC(=O)c1cccc(NC(=O)CN2CCN(c3ccc(OC)cc3)CC2)c1 38.2%
C=CCC1(CC=C)CCCN1C(=O)CC1C(=O)NCCN1Cc1ccc(OC)c(OC)c1 (configuration not stated) 10.2%
O=C(NC1CCC(O)CC1)c1cccc2cccnc12 (configuration not stated) 3.23%
O=C(NNC(=S)NC(=O)c1ccccc1[N+](=O)[O-])c1ccccc1O 31.4%
Cc1cn(C2OC(COC(=O)c3ccccc3)C(OC(=O)c3ccccc3)C2OC(=O)c2ccccc2)c(=O)[nH]c1=O (configuration not stated) 4.67%
O=C(OCC1OC(n2ccc(=O)[nH]c2=O)C(O)C1OC(=O)c1ccccc1)c1ccccc1 (configuration not stated) 11.7%
COC1OC(COC(=O)c2ccccc2)C(OC(=O)c2ccccc2)C1OC(=O)c1ccccc1 (configuration not stated) 3.67%
O=C(OCC1OC(n2ncc(=O)[nH]c2=O)C(OC(=O)c2ccccc2)C1OC(=O)c1ccccc1)c1ccccc1 (configuration not stated) 6.13%

Reference: PubChem BioAssay AID1903 (Southern Research Specialized Biocontainment Screening …, 2009)
